Screening results: PubChem, National Center for Advancing Translational Sciences (NCATS)
The list is not random: actives were taken first. Their share in the collection is about 0.39%.
CBFb RUNX1 block: blocks binding between human CBF-beta and RUNX1 | Q01196+Q13951 | AlphaScreen CBFb-His/RUNX1-biotin binding, biochemical | Potency, µM (highest dose often 59.8 µM), for inactives: top-dose activity, negative = inhibition, actives largely listed as inhibitors | 230,000 tested, under 10 active | AID 1477; further: % of control where 0% means no effect
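AlphaScreen binding: CBFb-His and RUNX1-biotin (30 nM each) preincubated 20 min, compound added for 15 min, then nickel and streptavidin beads for 90 min, all at room temperature. Disruption of the interaction by any mechanism counts as activity.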
TRPV1 agonist: human TRPV1 agonism; Q8NER1; activation, % at 8.33 µM; hit rate 0.19% among 320,000; TRPV1-expressing cells, Fluo-8 calcium influx, agonist mode; in the data active means activation above about 80%; inconclusive means between about 30% and that limit; further: 0% is about no effect
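Fluo-8 calcium influx in TRPV1-expressing cells, kinetic read (ex 480/em 520 nm). Compound added and read 3 min for agonist activity, followed by capsaicin at EC20 final and 2 min further read for enhancement.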
AT treatment: potential ataxia-telangiectasia treatment. hit rate 0.19% among 320,000. AID 485349. F2112 A-T fibroblasts, KAP-1 phosphorylation AlphaLISA; neocarzinostatin DNA damage 30 min before lysis. Potency, µM (top dose mostly 57.5 µM), without a hit: top-dose activation, hits mostly activators; further: potency means the concentration at half of the fitted maximal effect; % of control where 0% means no effect; nearly all actives have a fitted effect of over 45% in size
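hTERT-immortalized A-T patient fibroblasts (F2112), 500 cells/well in OPTI-MEM, 1% FBS, got compounds for 60 min, then NCS for 30 min at 37C. Lysates were then assayed for phospho-KAP-1 by AlphaLISA (anti-pKAP1 donor, anti-KAP1 acceptor beads), 6 hr at 25C.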
TRPV1 potentiator: enhances activation of the human vanilloid receptor TRPV1 | Q8NER1 | TRPV1-expressing cells, Fluo-8 calcium influx, capsaicin EC20 potentiation | hit rate 0.02% among 320,000 | potentiation, % at 8.33 µM; in the data active means potentiation above about 80%; inconclusive means between about 30% and that limit; further: 0% is about no effect
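Cells expressing TRPV1 were dye-loaded with Fluo-8 and read kinetically: 10 s baseline, 3 min after compound (agonist portion), then 2 min after EC20 capsaicin (allosteric enhancer portion). Calcium-bound dye fluorescence at 480/520 nm.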
Apoferritin bind: binds horse apoferritin like a general anesthetic; Potency, µM (highest dose often 77.5 µM), without a hit: at the highest dose activity change, negative = displacement, usual class: inhibitors; apoferritin/1-aminoanthracene competitive binding, fluorescence; hit rate 0.074% among 350,000; P02791; AID 485281; further: potency means the concentration at half of the fitted maximal effect; on the % scale 0 is the no-effect control and ±100 the full control effect; nearly all actives have a fitted effect of over 20% in size
Target sequence (P02791 2-175 limits assumed): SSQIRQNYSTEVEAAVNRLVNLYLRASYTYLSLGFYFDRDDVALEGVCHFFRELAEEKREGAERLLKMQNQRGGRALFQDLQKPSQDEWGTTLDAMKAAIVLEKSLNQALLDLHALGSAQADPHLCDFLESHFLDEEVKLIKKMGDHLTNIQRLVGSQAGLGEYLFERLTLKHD
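10 uM apoferritin + 50% sat. 1-AMA, PBS; cpd 10 min RT; Ex380/Em535 endpoint; normalized to free probe vs complex; 4-param Hill fit; propofol titration as pos. ctrl.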
* marks the source's active call; other numbers are inactive results; i = inactive; ? = inconclusive; . = no result given; [ ] = dose if it differs, or a comment. Unless noted, the call rests on the fitted dose curve; in most records, active means well fitted curve in the direction sought with a large enough effect; inconclusive means small, poorly fitted or top-dose-only effect, or another doubt; inactive means no such curve, though single readings can be large; an effect the other way counts as inactive or inconclusive.

SMILES | CBFb RUNX1 block | TRPV1 agonist | AT treatment | TRPV1 potentiator | Apoferritin bind
Nc1ccc(Sc2ccc([N+](=O)[O-])cc2)cc1 | -14.1% | 6.1 | 9.2% | -8.7 | 11.2µM*
COc1ccc(CSC(=N)N)cc1[N+](=O)[O-] | -2.5% | 6.8 | . | 14.1 | -4.0%
Cc1ccc(C(=O)Nc2ccc3ncccc3c2)cc1 | . | ? | -5.7% | -3.8 | 2.8%
CC(=O)OC[C@]12CC[C@H]3[C@@](C)(CC[C@H]4C(C)(C)CCC[C@]34C)[C@@H]1C[C@H](C1=CC(=O)O[C@@H]1OC(C)=O)O2 | . | . | 39.8µM* | . | .
COc1ccc(CNC(=S)NCc2ccc(Cl)cc2)cc1OC | . | 97.0* | -5.0% | 4.7 | -16.3%
COc1cccc([C@@H]2Oc3ccc(OC)cc3C[C@H]2OC(=O)NCc2ccco2)c1 | 5.1% | . | . | . | .
CCOC(=O)N1CCN(C(=O)Nc2ccc3nc(C)c(C)nc3c2)CC1 | 1.4% | 2.9 | 39.8µM* | 23.3 | 90.9%
COc1ccc(CNC(=S)Nc2cccc(F)c2)cc1 | . | 87.6* | 10.4% | -7.4 | -2.3%
CCc1ccc(CNC(=O)Cn2nc(-c3ccc(C)cc3)ccc2=O)cc1 | 11.0% | 4.8 | 1.2% | -2.7 | 10µM*
O=C1C=CC(=O)N1c1ccc(Sc2ccc([N+](=O)[O-])cc2)cc1 | 1.2% | -5.6 | 1.5% | 2.2 | -12.5%
CC(C)c1onc(-c2c(Cl)cccc2Cl)c1COc1ccc(/C=C/c2cccc(C(=O)O)c2)c(Cl)c1 | -4.0% | . | . | . | ?
CCOC(=O)Cc1c(C)c2ccc(N(CC)CC)cc2oc1=O | ? | 0.6 | 25.1µM* | 20.0 | 411.2%
C=CCN1c2ccccc2[C@]23C[C@@H](C(=O)OC)N(S(=O)(=O)CCCC)C2=NC(C(=O)OC)=C(C(=O)OC)[C@H]13 | 0.1%[13.1 µM] | . | . | . | .
CC1CCc2c(sc(/N=C/c3cccnc3)c2C(N)=O)C1 (stereo not drawn) | 0.0% | -1.4 | -23.1% | 16.7 | 1.7%
c1ccc(-c2nnc(CN3CCCCC3)o2)cc1 | . | -1.6 | 44.7µM* | -5.4 | 21.8%
Cc1ccc(C2CC(c3ccccc3)=NN2c2ccccc2)o1 (stereo not drawn) | ? | 0.5 | 20µM* | 17.1 | 398.4%
CC(N)(C(=O)O)c1cccc(CC(=O)O)c1 (stereo not drawn) | 28.1% | . | . | . | -13.9%
COC(=O)c1cn(NC(=O)c2ccc3c(c2)OCO3)c(=O)c2ccccc12 | 1.2% | 80.5* | 14.4% | -7.8 | 2.8%
O=C(Nc1ccc(Cl)cn1)C1C(c2ccccc2)C1(Cl)Cl (stereo not drawn) | 20.8% | ? | 4.3%[11.5 µM] | -7.4 | -13.9%
CC(=O)c1cccc(NC(=O)c2cccc(S(=O)(=O)N(C)C)c2)c1 | 7.1% | -0.4 | -3.4% | 16.1 | -7.7%
COc1cccc(CNc2ccc(F)c(Cl)c2)c1 | 8.0% | 0.3 | 6.2% | 7.9 | 8.91µM*
CC(=O)Nc1cccc(Nc2nc(-c3ccccc3F)nc3ccccc23)c1 | 10.8% | 96.2* | 15.9% | -15.2 | -9.7%
C[C@H]1COC(=O)O1 | 7.3% | . | . | . | -9.4%
COC(=O)C(C(=O)OC)[C@@H]1c2ccccc2[C@H]2C(=C[C@@H](C)[C@H]3C(=O)N(c4ccccc4)C(=O)[C@H]32)N1C(=O)OC | -3.5%[13.1 µM] | . | . | . | .
CCN1CCN(Cc2ccc(NC(=O)c3ccc(C)c(NC(=O)c4csc(-c5ccncc5)n4)c3)cc2C(F)(F)F)CC1 | ? | -0.7 | 39.8µM* | -17.3 | -13.8%
SMILES | CBFb RUNX1 block | TRPV1 agonist | AT treatment | TRPV1 potentiator | Apoferritin bind
CCCn1nc(NC(C)=O)c2cc3cccc(C)c3nc21 | . | 10.4 | 14.1µM* | -9.9 | 53.9%
N#Cc1ccc(/C=C\c2nccc3c2[nH]c2ccccc23)cc1 | ? | 90.1* | 31.9% | -1.8 | 48.9%
CCOC(=O)/C(=N\Nc1ccc(Br)cc1)N1CC(C)OC(C)C1 (stereo not drawn) | 2.7% | 0.0 | 25.1µM* | -16.8 | -13.4%
COc1ccccc1CNC(=S)Nc1ccc(F)cc1 | . | 19.4 | 22.8% | -16.3 | -10.8%
C1=C(CCNc2ncnc3c2[nH]c2ccccc23)CCCC1 | -18.6% | 80.3* | -6.9% | -28.8 | -3.9%
COc1cc(/C=C2\CCCc3c2nc2ccccc2c3C(=O)O)cc(Br)c1O | . | -5.6 | -7.9% | 28.8 | 5.9%
Cc1cc2c(NC(=O)Nc3ccc(C(C)(C)C)cc3)cccc2nn1 | -12.8% | 113.7* | 1.4% | -5.9 | ?
CC1CC(C)CN(C(=O)c2cc(S(=O)(=O)N3CCCCC3)ccc2Cl)C1 (stereo not drawn) | . | 104.1* | 14.0% | -13.4 | .
CCN(C(=O)c1cc2c(=O)n3ccccc3nc2n1CCCOC)C1CCCCC1 | . | ? | 28.2µM* | 3.1 | 696.0%
COc1cc2c(cc1OC)CN(C(=O)/C=C/c1cc(OC)c(OC)c(OC)c1)CC2 | . | 5.1 | 3.16µM* | 8.4 | 0.9%
C[C@@]12CCC=C[C@H]1[C@H](c1ccc(/C=C/c3ccccc3)cc1F)N(Cc1ccccc1)C2=O | 16.7% | 3.1 | 39.8µM* | -60.8 | -1.7%
Cc1cccc(NC(=O)c2ccc3c(c2)OCCO3)c1 | . | -1.5 | -1.2% | -7.9 | -8.2%
COCCN(C(=S)Nc1c(C)cccc1C)C(C)c1ccco1 (stereo not drawn) | 3.6% | 1.3 | 20µM* | 25.3 | -6.5%
CCOC(=O)/C(=N\Nc1ccccc1Cl)N1CC(C)OC(C)C1 (stereo not drawn) | 5.4% | 18.5 | ? | -9.5 | -4.9%
O=C(NCCCCN1CCOCC1)c1cc2ccccc2o1 | 8.4% | . | . | . | 0.5%
S=C(NCc1ccncc1)Nc1ccc(Cl)cc1Cl | -4.8% | 80.3* | -3.6% | -20.0 | -2.6%
COC(=O)c1cccc(NC(=S)NCc2ccc(Cl)cc2)c1 | 1.8% | 82.3* | -1.6% | 5.8 | -10.9%
O=C1CCCCCCC1Sc1ccccc1[N+](=O)[O-] (stereo not drawn) | -3.5% | 3.9 | -0.2% | 28.1 | 7.94µM*
C=CCOC(=O)N[C@@H](CC(C)C)/C(C(=O)OC)=C(\C)NCc1ccccc1 | -6.5% | . | . | . | .
COc1ccc(NC(=O)c2ccc3ncsc3c2)cc1 | . | 91.8* | 22.7% | -11.5 | 9.9%
CC(=O)Nc1ccc(C2=NN(c3ccccc3)C(c3ccccc3)C2)cc1 (stereo not drawn) | . | 4.3 | 22.4µM* | ? | 44.6%
CC#CCN1c2ccccc2[C@]23C[C@@H](C(=O)OC)N(S(=O)(=O)CCCC)C2=NC(C(=O)OC)=C(C(=O)OC)[C@H]13 | -5.7%[13.1 µM] | . | . | . | .
NC(N)=NCCC[C@H](N)C(=O)N1CCC[C@H]1C(=O)N1CCC[C@H]1C(=O)NCC(=O)N[C@@H](Cc1ccccc1)C(=O)N[C@@H](CO)C(=O)N1CCC[C@H]1C(=O)N[C@@H](Cc1ccccc1)C(=O)O | 16.3% | . | . | . | -0.1%
COc1ccc(OC)c(NS(=O)(=O)c2ccc(Br)s2)c1 | -11.4% | 1.5 | 0.0% | ? | -18.2%
COc1ccc(/C=C2/SC(=S)N(Cc3ccccc3)C2=O)cc1O | . | -3.7 | 39.8µM* | 12.5 | -15.0%
CC(=O)Nc1ccc(C2CC(c3ccc(Cl)cc3)=NN2c2ccccc2)cc1 (stereo not drawn) | . | -0.3 | 25.1µM* | 10.1 | 54.3%
Cc1nn(-c2ccccc2)nc1C(=O)Nc1ccc2[nH]ncc2c1 | 8.6% | 90.8* | 0.2% | -23.9 | 2.6%
Cc1noc(C)c1-c1ccc2ncnc(NCc3cccn3C)c2c1 | -17.3% | . | . | . | -4.6%
